# According to ChEMBL document CHEMBL3988442, “University of Dundee, Small-Polar-MMV Screening Library” (2021):
# What was measured:
# Format in all cases: functional
# Design in all cases: scale not given: direction of the effect not stated beside the values
# [1] = biological target: AMP-activated protein kinase, AMPK (Homo sapiens) (UniProt P54646+O43741+P54619+Q9UGJ0+Q9Y478+Q13131+Q9UGI9); assay: AMP-dependent Kinase enzyme assay. An in vitro enzyme assay that detects ADP turnover that is directly proportional to AMPK activity. This uses naive AMPK that is activated during the assay with MK-8722; conditions: 30 µM
# [2] = biological target: T1, Arginase-2, mitochondrial (Homo sapiens) (UniProt P78540); assay: in vitro enzyme assay to detect the production of urea directly proportional to the activity of Arginase II; conditions: 30 µM; further: in the data most compounds retested in dose-response had high values
# T1 sequence (whole entry): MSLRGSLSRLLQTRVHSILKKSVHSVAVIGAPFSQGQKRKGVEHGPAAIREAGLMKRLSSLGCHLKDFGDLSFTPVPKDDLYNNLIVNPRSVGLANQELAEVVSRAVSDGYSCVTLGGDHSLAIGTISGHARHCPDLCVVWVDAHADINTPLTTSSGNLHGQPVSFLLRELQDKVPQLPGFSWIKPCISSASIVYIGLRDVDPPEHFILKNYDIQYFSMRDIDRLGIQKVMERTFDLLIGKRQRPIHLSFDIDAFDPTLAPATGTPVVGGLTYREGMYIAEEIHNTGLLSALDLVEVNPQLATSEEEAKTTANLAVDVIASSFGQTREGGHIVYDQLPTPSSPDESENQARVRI
# Trypanosoma cruzi = assay: Trypanosoma cruzi phosphomannomutase and mannose-1-phosphate guanylyltransferase assay; conditions: 10 µM
# Homo sapiens = species: Homo sapiens; assay: To identify inhibition of the IFN signalling (Jak-Stat) pathway via expression of an eGFP reporter gene under the control of an IFN-stimulated response element (ISRE) containing MxA promoter.; conditions: 30 µM
smiles,measurement,setting,value
Cc1cnc(C(NC(=O)NCc2nc(C3CC3)no2)C2CC2)s1 (stereo unspecified),Percent Effect,[1],0.145%
CN(CCc1cccc2ccccc12)Cc1nc(N)nc(N(C)C)n1,Percent Effect,[1],-2.41%
CC(NCc1cnc(N2CCOCC2)s1)c1ccc(Cl)s1 (stereo unspecified),Percent Effect,[1],9.15%
Cc1cc(C)n2c(CNCc3ccc(OC(F)F)cc3)cnc2n1,Percent Effect,[1],-12.4%
Cc1nn(C)c2ncnc(NCc3nncn3C3CCCCC3)c12,Percent Effect,[1],10.1%
O=C(CCc1nc(-c2cccnc2)no1)NCC1CCN(C2CC2)C1 (stereo unspecified),Percent Effect,[1],-2.6%
O=C(c1ccnc(-n2cnnc2)c1)N1CCCC2(CCOC2)C1 (stereo unspecified),Percent Effect,[1],-4.79%
CCOC(=O)N1CCN(C(=O)Cn2ccc3ncccc3c2=O)CC1,Percent Effect,[1],-0.626%
Cc1ccc(F)c2c1N(C(=O)c1ccc(S(C)(=O)=O)cc1)CCC2,Percent Effect,[1],0.782%
CC(C)NC(=O)CN(C)C(=O)c1csc(Cc2ccccc2F)n1,Percent Effect,[1],5.04%
COCCNc1nc(C)nc2c1CCN(C[C@H]1CC[C@@H](N)CC1)CC2,Percent Effect,[1],1.5%
COCCN(Cc1ccccc1)C(=O)c1cnn(C)c1C,Percent Effect,[1],2.02%
CN(Cc1n[nH]c2c1CCCCC2)C(=O)c1cc(-c2cccn2C)n[nH]1,Percent Effect,[1],12.8%
Cc1nc2cc(-c3nccn3C)nn2c(N2CCCC2)c1C,Percent Effect,[1],16.5%
Cc1nn(C)cc1C(=O)N1CCCn2nc(CN3CC[C@H](F)C3)cc2C1,Percent Effect,[1],2.32%
Cc1csc(C(=O)N2CCC(S(C)(=O)=O)C2)c1 (stereo unspecified),Percent Effect,[1],-5.3%
CC(NCc1cccc(NC(=O)C2CCCCC2)c1)c1cnn(C)c1 (stereo unspecified),Percent Effect,[1],4.61%
NS(=O)(=O)c1ccc(N2CCN(CCCc3cn[nH]c3)CC2)cc1,Percent Effect,[1],-5.73%
COC(CNC(=O)c1ccoc1)c1cccc(Cl)c1 (stereo unspecified),Percent Effect,[1],-1.5%
CC(C)(C)C(=O)N1CCC(c2cnc(-c3cn[nH]c3)cn2)CC1,Percent Effect,[1],1.14%
Cc1c(CN2CCc3[nH]cnc3C2C2CC2)[nH]c2ccc(F)cc12 (stereo unspecified),Percent Effect,[1],3.62%
CC(C)Oc1cccc(CN(C)C(=O)Nc2cccn(C)c2=O)c1,Percent Effect,[1],-63%
CN(Cc1ccc([S+](C)[O-])cc1)c1cncc(Br)c1 (stereo unspecified),Percent Effect,[1],13.9%
COCC[C@]1(O)CCN(CC(=O)NCc2ccccc2C)C[C@H]1C,Percent Effect,[1],8.23%
COc1ccc(C(=O)N2C[C@@H](NC(=O)N(C)C)[C@H](C(C)C)C2)c(OC)n1,Percent Effect,[1],1.82%
O=C(COc1ccc(-n2cccn2)nn1)NC1CCCCC1,Percent Effect,[1],-0.431%
CC(C)c1cc(NC(=O)Cn2ccc(=O)c3ccccc32)[nH]n1,Percent Effect,[1],4.99%
CCc1cnc(C(C)NC(=O)N2CCCN(CC(F)F)CC2)s1 (stereo unspecified),Percent Effect,[1],-2.53%
Cc1c(CN2CCc3[nH]cnc3C2C(=O)O)[nH]c2ccc(F)cc12 (stereo unspecified),Percent Effect,[1],3.73%
CN(Cc1nc(C(C)(C)C)no1)C1CCS(=O)(=O)C1 (stereo unspecified),Percent Effect,[1],2.12%
CCC(c1ccccc1)S(=O)(=O)CCO (stereo unspecified),Percent Effect,[1],0.669%
COc1ccc(S(=O)(=O)NC(=O)C(C)OC)c(OC)c1 (stereo unspecified),Percent Effect,[1],-4.37%
CNS(=O)(=O)c1ccc(CNC(=O)NCc2cc[nH]n2)cc1,Percent Effect,[1],2.83%
CC(C)(C)OC(=O)Cn1cccc(S(=O)(=O)N2CCCC2)c1=O,Percent Effect,[2],7.03%
COCc1ccc(C(=O)N(CCC#N)Cc2ccccn2)cc1,Percent Effect,[2],0.54%
c1ccc(O[C@H]2CO[C@@]3(CCN(Cc4ccc5c(c4)OCO5)C3)C2)nc1,Percent Effect,[2],7.03%
Cc1cc(NC(=O)C2CN(Cc3ccccc3)CCO2)ccn1 (stereo unspecified),Percent Effect,[2],3.78%
COCCCC1CCCN(C(=O)CCc2csc(N)n2)C1 (stereo unspecified),Percent Effect,[2],3.78%
O=C(O)C(c1ccc(Cl)c(F)c1)N1CCN(Cc2ccccn2)CC1 (stereo unspecified),Percent Effect,[2],5.95%
c1ccc(OC2COC3(CCN(Cc4ccccn4)CC3)C2)cc1 (stereo unspecified),Percent Effect,[2],0.54%
CNC(=O)[C@H]1C[C@@H]2CN(C(=O)c3cccnc3)C[C@@H]2N1S(C)(=O)=O,Percent Effect,[2],5.95%
CC(=O)N1CCN(C(=O)Cn2ccc3c(Cl)cccc32)CC1,Percent Effect,[2],2.7%
COc1ccc2c(c1)OCC(CNC(=O)c1cnc(NC(C)C)nc1)C2 (stereo unspecified),Percent Effect,[2],2.7%
Cc1ccc(-c2nc(CN3CC(n4nc(C)cc4C)C3)no2)cc1,Percent Effect,[2],3.78%
CC1=Nc2c(c(=O)[nH]n2C2CCCCC2)C(c2ccc(C(=O)O)cc2)S1 (stereo unspecified),Percent Effect,[2],5.95%
Cc1nc(NCC2CC2)nc2c1COCC21CCN(CC(=O)N(C)C)C1 (stereo unspecified),Percent Effect,[2],4.87%
Cc1nc(NCC2CC2)nc2c1COCC21CCN(C(=O)C(C)(C)C)C1 (stereo unspecified),Percent Effect,[2],8.11%
Fc1ccc(CNCc2nnc3n2CC(C(F)(F)F)CC3)cc1 (stereo unspecified),Percent Effect,[2],-13.5%
CC(C)CN1CCC(NC(=O)c2ccc(F)cc2Cl)CC1,Percent Effect,[2],5.95%
CCOC(=O)Cn1cccc(S(=O)(=O)N2CCCC2)c1=O,Percent Effect,[2],-11.3%
Cc1cc(F)c(C(C(=O)O)N2CCN(Cc3ccccn3)CC2)cc1Cl (stereo unspecified),Percent Effect,[2],5.95%
CCS(=O)(=O)CC(=O)N1CCCC1c1noc(C2CC2)n1 (stereo unspecified),Percent Effect,[2],2.7%
CC(C)(C)OC(=O)Cn1cccc(S(=O)(=O)N2CCCCCC2)c1=O,Percent Effect,[2],5.95%
CCc1nc(C)c(C(=O)NCC2COc3cc(OC)ccc3C2)o1 (stereo unspecified),Percent Effect,[2],5.95%
CC(=O)NCCNC(=O)c1cc(Br)c2c(c1)OCCO2,Percent Effect,[2],4.87%
CC1=Nc2c(c(=O)[nH]n2C2CCCC2)C(c2cccnc2)S1 (stereo unspecified),Percent Effect,[2],7.03%
COCc1csc(NC(=O)N2CCC(Cc3cnn(C)c3)C2)n1 (stereo unspecified),Percent Effect,[2],2.7%
CCCn1c(NCCc2ccccc2)nc2c(C)nn(C)c2c1=O,Percent Effect,[2],1.62%
CN(C)c1ncccc1CNC(=O)N(Cc1ccccc1F)C1CC1,Percent Effect,[2],8.11%
Cc1nc(NCC2CC2)nc2c1COCC21CCN(S(=O)(=O)C2CC2)C1 (stereo unspecified),Percent Effect,[2],7.03%
COc1ccc(CNCc2nnc3n2CC(C(F)(F)F)CC3)cc1 (stereo unspecified),Percent Effect,[2],9.19%
O=c1cc(N2CCCC2)cnn1Cc1noc(C2CCCO2)n1 (stereo unspecified),Percent Effect,[1],-1.31%
O=C(Cn1ccc2c(Cl)cccc21)N1CCCC1,Percent Effect,[2],8.11%
Cc1cnc(C(=O)N2CCCC(c3nccn3Cc3cscn3)C2)cn1 (stereo unspecified),Percent Effect,[2],-5.95%
OC(CN(Cc1ccccc1)Cc1ccon1)c1cccs1 (stereo unspecified),Percent Effect,[2],8.11%
COc1ccccc1Oc1ncccc1CNC(=O)[C@@H](N)CCO,Percent Effect,[2],-12.4%
O=C(c1coc(CN2CCN(c3ccccc3F)CC2)n1)N1CC=CC1,Percent Effect,[2],5.95%
CC(C)c1nc(C2CCCN(C(=O)c3ccnc(N(C)C)c3)C2)no1 (stereo unspecified),Percent Effect,Trypanosoma cruzi,-3.62%
same,Percent Effect,Homo sapiens,26.1%
CC(C)c1ncc(CN2CCOC(C(=O)Nc3ccccc3)C2)cn1 (stereo unspecified),Percent Effect,[2],3.78%
Cc1cnc(CN2CCCC(c3cc(C(N)=O)[nH]n3)C2)cn1 (stereo unspecified),Percent Effect,Trypanosoma cruzi,-3.01%
same,Percent Effect,Homo sapiens,6.6%
CC(NC(=O)NCc1cccc(Cl)c1)(C(=O)O)c1ccco1 (stereo unspecified),Percent Effect,Trypanosoma cruzi,5.32%
same,Percent Effect,Homo sapiens,-2.55%
CC1CCN(S(=O)(=O)c2cccn(CC(=O)NC(C)(C)C)c2=O)CC1,Percent Effect,[2],8.11%
Cc1cnn(CC2CCCN2C(=O)c2cccnc2N(C)C)c1 (stereo unspecified),Percent Effect,Trypanosoma cruzi,1.42%
same,Percent Effect,Homo sapiens,-17.9%
CC(C)N(C)C(=O)c1coc(CN2CCN(c3ccccc3F)CC2)n1,Percent Effect,[2],7.03%
CCn1c(NCc2ccccn2)nc2c(C)nn(C)c2c1=O,Percent Effect,[2],-5.95%
N#Cc1ccc(OCC(O)CN2CCN(c3nccs3)CC2)cc1 (stereo unspecified),Percent Effect,[2],5.95%
Cc1nn(CCO)c(C)c1CNC1CCCCc2ccccc21 (stereo unspecified),Percent Effect,[2],3.78%
O=C(Cn1nc2c(cc1=O)CCCC2)NC(Cc1ccccc1)C(=O)O (stereo unspecified),Percent Effect,[2],-13.5%
OC(CN(Cc1ccccc1)Cc1cscn1)c1cccs1 (stereo unspecified),Percent Effect,[2],8.11%
COCCN1CCC(c2cncc(-c3cccc(Cl)c3)n2)CC1,Percent Effect,[2],5.95%
CN(C)C(=O)CN1CCCC(c2cncc(-c3cccc(Cl)c3)n2)C1 (stereo unspecified),Percent Effect,[2],1.62%
CN(C)c1ncccc1CN1CCOC(C(=O)Nc2ccccc2)C1 (stereo unspecified),Percent Effect,[2],1.62%
Cn1cc(CC2CCN(C(=O)NCc3csc(C4CC4)n3)C2)cn1 (stereo unspecified),Percent Effect,[2],7.03%
CN(Cc1ccco1)[C@@H]1CN(Cc2cnn(C)c2)[C@@H]2CCCO[C@H]12,Percent Effect,[2],2.7%
COc1ccccc1Oc1ncccc1CNC(=O)[C@@H](N)[C@@H](C)O,Percent Effect,[2],3.78%
Cc1ccc(CCNC(=O)N2CCC(Cc3cnn(C)c3)C2)cn1 (stereo unspecified),Percent Effect,[2],7.03%
Cc1cc(C(=O)N2CCCC(c3nccn3Cc3cscn3)C2)on1 (stereo unspecified),Percent Effect,[2],9.19%
O=C(COC1CCCC1)N1CCCC1c1noc(C2CC2)n1 (stereo unspecified),Percent Effect,[2],5.95%
CCOCCCNC(=O)c1cc(Br)c2c(c1)OCCO2,Percent Effect,[2],0.54%
O=C(NCC1CC1)[C@@H]1CCO[C@@H]2CCN(CCc3ccccc3)C[C@H]21,Percent Effect,[2],1.62%
Cc1noc(C)c1CN1C[C@@H](N(C)Cc2ccco2)[C@H]2OCCC[C@H]21,Percent Effect,[2],7.03%
CCC(C(=O)NCc1ccncc1)N(c1ccccc1)S(C)(=O)=O (stereo unspecified),Percent Effect,[2],5.95%
Cc1cc(CN(Cc2ccccc2)CC(O)c2cccs2)on1 (stereo unspecified),Percent Effect,[2],3.78%
COC(=O)CCNC(=O)c1cc(Br)c2c(c1)OCCO2,Percent Effect,[2],5.95%
COc1ccc2c(c1)OCC(CNC(=O)NC(C)(C)C)C2 (stereo unspecified),Percent Effect,[2],5.95%
Cc1ccc([C@@H]2CN(S(=O)(=O)c3cc(C)ccc3F)C[C@H]2N(C)C)cc1,Percent Effect,[2],2.7%
CN(C)c1ccc(NC(=O)C2CN(Cc3ccccc3)CCO2)cn1 (stereo unspecified),Percent Effect,[2],10.3%
CN1CCC(c2cncc(-c3cccc(Cl)c3)n2)CC1,Percent Effect,[2],4.87%
FC(F)(F)C1CCc2nnc(CNCc3cccs3)n2C1 (stereo unspecified),Percent Effect,[2],2.7%
CN(CC(=O)N1CCCC1c1noc(C2CC2)n1)C1CC1 (stereo unspecified),Percent Effect,[2],5.95%
Cc1cccc(OCC(O)CN2CCN(c3nccs3)CC2)c1 (stereo unspecified),Percent Effect,[2],3.78%
COc1ncccc1CNC(=O)N(Cc1ccccc1F)C1CC1,Percent Effect,[2],5.95%
COc1ccc(C(=O)N2C[C@@H](C(=O)O)[C@H](c3ccccc3)C2)c(O)c1,Percent Effect,[2],9.19%
CN(C)C1CCCN(C(=O)CCc2csc(N)n2)CC1 (stereo unspecified),Percent Effect,[2],1.62%
COc1ccc2c(c1)OCC(CNC(=O)c1ccc3[nH]nnc3c1)C2 (stereo unspecified),Percent Effect,[2],8.11%
O=C(c1coc(CN2CCN(c3ccccc3F)CC2)n1)N1CCCC1,Percent Effect,[2],3.78%
Cn1cc(CN2C[C@@H]3COC[C@]3(C(=O)NCc3cccs3)C2)cn1,Percent Effect,[2],4.87%
COc1ccccc1Oc1ncccc1CNC(=O)C(C)CN (stereo unspecified),Percent Effect,[2],11.3%
CCc1cc(CNC(=O)N2CCN(c3nc(C)c(C)s3)CC2)on1,Percent Effect,[2],3.78%
Cc1ccc2c(c1)CCC2NCc1c(C)nn(CCO)c1C (stereo unspecified),Percent Effect,[2],3.78%
CCn1ccnc1C1CCCN(C(=O)c2sc(C)nc2C)C1 (stereo unspecified),Percent Effect,[2],2.7%
Cc1nn(CCO)c(C)c1CNC1CCc2c(F)cccc21 (stereo unspecified),Percent Effect,[2],5.95%
